BaF3 tox: parental Ba/F3 viability inhibition as JAK2V617F counter-screen; CellTiter-Glo ATP luminescence; inhibition, % at 5.6 µM; 220,000 compounds, 1.1% hits; AID 1486;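 active means inhibition above a per-campaign cutoff, the mean inhibition of all tested compounds plus 3 SD, cut at about 27% in these data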;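 further: 0% = DMSO wells and 100% = JAK Inhibitor I control wells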
Ba/F3 V617F tox: loss of viability in JAK2V617F-driven Ba/F3 cells; inhibition, % at 5.6 µM; 220,000 compounds, 1.1% hits; Ba/F3 EpoR-JAK2V617F viability, ATP luminescence;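 active means inhibition above the campaign mean plus 3 SD over all tested compounds, cut at about 24% in these data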;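 further: cytokine-independent growth of Ba/F3 cells driven by EpoR plus mutant JAK2; 0% = DMSO-treated cells and 100% = JAK inhibitor I control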
APP transl inh: APP translation inhibition | SH-SY5Y APP 5'UTR-luciferase reporter, luminescence | inhibition, % at 2 µM | 190,000 compounds, 0.82% hits | AID 1285;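 active means inhibition above a set limit, derived from the sample mean plus 3 SD, cut at about 45% in these data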
KLF5 inhibitor: suppresses KLF5 promoter-driven expression; DLD-1 KLF5 promoter-luciferase reporter, luminescence; inhibition, % at 5 µM; 290,000 compounds, 0.23% hits; AID 1700;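 active means inhibition above a per-plate limit of that plate's mean compound inhibition plus 3 SD, cut at about 60% in these data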;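 further: 0% = DMSO wells and 100% = LY294002 at 200 µM; higher means less KLF5 promoter-driven luciferase light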
IEC-6 tox: kills IEC-6 intestinal cells in KLF5 counter-screen. IEC-6 cytotoxicity, luminescence viability. inhibition, % at 5 µM. 290,000 compounds, 0.78% hits; in the data active means inhibition above about 22%;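 further: 0% = plate median of test compound wells and 100% = cytotoxic reference compound wells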
aSyn 5UTR inh: MLPCN primary screen, SNCA 5' untranslated region; alpha-synuclein 5'UTR reporter, inhibitor activity; inhibition, % (tested at 7.5 µM); 300,000 compounds, 0.82% hits; AID 1813; in the data active means inhibition above about 60%;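 further: H4 neuroglioblastoma cells stably carrying SNCA 5'UTR luciferase fusion; 0% = DMSO wells and 100% = positive control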
Numbers without * were called inactive; nt = not tested or not shown. Compounds with a hit are over-represented: about 2.2% of the library has one in this group of screens.

SMILES	BaF3 tox	Ba/F3 V617F tox	APP transl inh	KLF5 inhibitor	IEC-6 tox	aSyn 5UTR inh
COc1ccc(CC(=O)N/N=C/c2c(C)n(C)c3ccccc23)cc1OC	1	4	nt	22	14	39
COC(=O)c1cccc(NS(=O)(=O)c2ccc(OC)c(C(=O)N3CCOCC3)c2)c1C	nt	nt	nt	-11	0	-17
Cc1cc(C(=O)CSc2nnc(N)s2)c(C)n1Cc1cccs1	0	-1	-136	-82	-1	69*
CN(C(=O)c1cccs1)C1(C)CCS(=O)(=O)C1 (configuration not stated)	nt	nt	nt	-37	0	13
CCCCN1/C(=C/c2cccc[n+]2C)Sc2cc(NC(C)=O)ccc21	nt	nt	nt	-25	-4	-5
Cn1c(=O)c2c(ncn2CC(=O)N2CCc3ccccc3C2)n(C)c1=O	2	0	54*	-20	4	-5
COc1cccc(-c2cc(=O)c3cc(NC(=O)c4ccccc4)ccc3[nH]2)c1	5	-2	87*	-14	5	82*
O=c1c2ccccc2nnn1Cc1ccc2ccccc2c1	89*	2	8	-8	3	-28
COC(=O)c1ccc(OC(=O)c2ccc(OC)cc2)c(OC)c1	-2	1	-7	3	3	-17
CC(C)=CCC/C(C)=C/CCC(C)NCCN1CCNCC1 (configuration not stated)	16	4	-6	-19	34*	-22
COc1ccc(-n2cc(-c3ccccc3)[n+]3c2CCCCC3)cc1	59*	72*	5	-10	16	-13
Cc1ccc(Cl)cc1N1CCN(S(=O)(=O)c2cn(C)cn2)CC1	nt	nt	nt	-9	3	-12
COc1ccccc1-n1c(-c2ccccc2)c[n+]2c1CCc1ccccc1-2	79*	101*	13	20	24*	6
CC(=O)O[C@@]12CO[C@@H]1C[C@H](O)[C@@]1(C)C(=O)[C@H](O)C3=C(C)[C@@H](OC(=O)[C@H](O)[C@@H](NC(=O)OC(C)(C)C)c4ccccc4)C[C@](O)([C@@H](OC(=O)c4ccccc4)[C@H]21)C3(C)C	62*	73*	nt	68*	87*	72*
O=C(CCN1CCN(c2ccccc2)CC1)N/N=C/c1ccccc1O	5	1	17	-9	5	71*
COc1ccccc1CC(=O)N1CCC(CCC(=O)NC2CC2)CC1	nt	nt	nt	-16	2	10
O=Cc1cc2ccccc2nc1SCc1ccc(Cl)cc1	3	3	3	-4	0	95*
Cc1ccc(-n2[nH]c(=O)c(-c3ccccn3)c2C)cc1	1	-2	-3	-181	6	97*
CC(=O)N(C1=C(N2CCOCC2)C(=O)c2ccccc2C1=O)c1ccc(C(=O)O)cc1	0	4	nt	-10	-4	26
Cc1cc([N+](=O)[O-])ccc1N1C(=O)c2ccc(C(=O)Nc3ccccc3C(=O)O)cc2C1=O	nt	nt	nt	-13	0	4
CCS(=O)(=O)N1Cc2ccccc2CC1C(=O)Nc1cccc(C)c1 (configuration not stated)	38*	3	-8	-41	0	-102
Nc1c(Cl)cnn(-c2ccccc2)c1=O	nt	nt	nt	nt	nt	13
CCCCC(=O)NC(c1cccs1)c1cc(Cl)c2cccnc2c1O (configuration not stated)	1	0	72*	12	1	80*
Cc1ccc(-c2cc(N)nc(-c3ccccc3)c2)cc1	nt	nt	nt	-62	-1	-87
COC(=O)c1ccc2c(c1)C(C)(C)C(/C=C/c1ccc(O)cc1)=[N+]2C	29*	7	-10	-12	4	119*
SMILES	BaF3 tox	Ba/F3 V617F tox	APP transl inh	KLF5 inhibitor	IEC-6 tox	aSyn 5UTR inh
NC(=O)c1ccc(SCC(=O)OCC(=O)NCC2CCCCC2)c([N+](=O)[O-])c1	nt	nt	nt	nt	nt	-13
CCOc1ccc(NC(=O)Cn2c(=O)n(CCCC(=O)NC3CCN(Cc4ccccc4)CC3)c(=O)c3ccccc32)cc1	nt	nt	nt	-5	-7	7
CN(C)CCN(C(=O)/C=C/c1cccs1)c1nc2c(F)cc(F)cc2s1	7	2	8	14	-2	96*
NC(=O)NC(CC(=O)OCC(=O)NC(=O)NCc1ccco1)c1ccc(Cl)cc1 (configuration not stated)	2	-2	55*	-55	0	-12
O=C(Nc1ccccc1N1CCOCC1)c1cccc(F)c1	5	0	-3	-15	-4	10
CC(=O)NS(=O)(=O)c1ccc(NC(=O)CC23CC4CC(CC(Br)(C4)C2)C3)cc1	nt	nt	nt	-9	7	6
CC(C)(C)Nc1nc(N2CCCC2)nc(N2CCCC2)n1	1	-2	6	-22	1	68*
O=C(O)CCCC(=O)Nc1ccc(C(=O)NCc2cccnc2)cc1	4	-1	-29	-16	-2	14
CC(=O)c1cccc(NC(=O)C(C)OC(=O)Cc2n[nH]c(=O)c3ccccc23)c1 (configuration not stated)	nt	nt	nt	-29	-4	-22
c1ccc2c(c1)ccc1ncccc12	7	-1	18	2	0	18
O=C(Nc1cccnc1)c1ccc(-c2ccccc2)cc1	3	1	-110	2	9	-163
COc1ccc(C(=O)NC(=O)Nc2cc(C)ccn2)cc1	3	3	-159	-156	7	72*
O=C1c2ccccc2C(=O)c2c1ncn2-c1ccccc1	3	2	-2	-34	0	70*
Cc1ccc(/C=C2\SC(=S)N(CCCC(=O)Nc3cccnc3)C2=O)cc1	nt	nt	nt	57	-3	79*
CCN(CC)CCCNc1ccc(-c2nnc(-c3ccc(OCC(C)C)cc3)o2)cn1	nt	nt	nt	-23	6	121*
COc1ccc(-c2csc(NC(=O)C3CC(=O)N(Cc4ccccc4)C3)n2)cc1OC (configuration not stated)	nt	nt	nt	-17	0	8
CC(C)CC(=O)N1CCN(Cc2ccc(Cl)cc2)CC1	nt	nt	nt	-27	5	11
CCNc1c(NC(=O)c2ccc3c(c2)OCO3)c(=O)oc2ccccc12	nt	nt	nt	7	-2	14
CCOc1ccc(-c2cc(CCCC(=O)NCCCOC)no2)cc1	7	5	49*	-31	0	87*
CCCC1=[N+](CC)CCn2c(C)ccc21	64*	61*	-17	-55	-4	13
CCC(=O)NC(c1ccccc1OC)c1ccc2cccnc2c1O (configuration not stated)	68*	61*	89*	35	19	80*
CCOC(=O)CNC(=O)Cn1cnc2c(nnn2-c2ccc(F)cc2)c1=O	96*	-4	-6	6	2	1
CCOc1ccc(Br)cc1S(=O)(=O)N1CC(C)OC(C)C1 (configuration not stated)	3	-4	-16	-9	4	19
C=CCSc1nc2sc(C)c(C)c2c(=O)n1CC=C	0	-5	11	-9	-3	-19
COc1ccc(N2CCN(C(=O)CCc3nnc4ccc(N5CCOCC5)nn34)CC2)cc1	nt	nt	nt	-13	-6	6
C=CCN1C(=Nc2cccnc2)SCC1(O)c1ccc(C)cc1 (configuration not stated)	33*	10	4	-60	0	-48
COC(=O)c1cc(NC(=O)c2c(Cl)nc3sccn23)cc(C(=O)OC)c1	4	1	5	3	-2	80*
CCC1S/C(=C(\C#N)C(=O)NCc2ccco2)N(c2ccc(F)cc2)C1=O (configuration not stated)	33*	4	-10	-21	-8	6
COc1ccc(-c2cc(CCCC(=O)NCCc3cc(OC)ccc3OC)no2)cc1	6	2	2	7	1	7
CC(=O)c1ccc(Nc2nc(=O)c3cccnc3s2)cc1	7	3	4	-85	1	-124

From PubChem BioAssay
